Measurements reported in PubChem BioAssay AID1159580 (chemical genetic matrix, 2015).
In all, about 5,500 compounds went through this assay and about 2,000 (36%) were called active. Inconclusive results (about 18%) are left out. No stated cut-off is given here; in the data, active means normalized growth mostly below about 0.91 (no sharp cut-off); inconclusive means no clear call, values can overlap the other calls; inactive means mostly above about 0.92. The list shows a part of the results.

Assay: chemical genetic growth profiling, strain panel (AID 1159580);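 further: tested at 20 µM; growth read once vehicle control cultures reached saturation at 30 °C; 1 = growth at the plate median or of vehicle wells; lower values mean less growth of the strain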
Settings: growth OD

Measured: normalized growth

Oc1c(Br)cc(Br)c2cccnc12
active: S. cerevisiae deletion strains, locus YJR075W, strain HOC1, active compounds read low 0.0682 | S. cerevisiae deletion strains, locus YKL009W, strain mrt4, active compounds read low 0.0898 | S. cerevisiae deletion strains, locus YKL068W, active compounds read low 0.0659 | S. cerevisiae deletion strains, locus YKL085W, strain MDH1 (second series), active compounds read low 0.0622 | S. cerevisiae deletion strains, locus YKL085W, strain MDH1, active compounds read low 0.0622 | S. cerevisiae deletion strains, locus YKL160W, strain elf1, active compounds read low 0.0686 | S. cerevisiae deletion strains, locus YKL190W, strain CNB1, active compounds read low 0.049 | S. cerevisiae deletion strains, locus YKR001C, strain vps1, active compounds read low 0.0714 | S. cerevisiae deletion strains, locus YKR026C, strain gcn3, active compounds read low 0.0599 | S. cerevisiae deletion strains, locus YKR091W, strain srl3, active compounds read low 0.0574 | S. cerevisiae deletion strains, locus YLL001W, strain dnm1, active compounds read low 0.0635 | S. cerevisiae deletion strains, locus YLL026W, active compounds read low 0.065 | S. cerevisiae deletion strains, locus YLL041C, strain sdh2, active compounds read low 0.0602 | S. cerevisiae deletion strains, locus YLR027C, strain aat2, active compounds read low 0.0544 | S. cerevisiae deletion strains, locus YLR039C, strain RIC1, active compounds read low 0.0808 | S. cerevisiae deletion strains, locus YLR058C, strain SHM2, active compounds read low 0.0497 | S. cerevisiae deletion strains, locus YLR102C, strain apc9, active compounds read low 0.0675 | S. cerevisiae deletion strains, locus YLR113W, strain HOG1, active compounds read low 0.164 | S. cerevisiae deletion strains, locus YLR221C, strain rsa3, active compounds read low 0.061 | S. cerevisiae deletion strains, locus YLR258W, strain gsy2, active compounds read low 0.0604 | S. cerevisiae deletion strains, locus YLR262C, strain YPT6 (second series), active compounds read low 0.0797 | S. cerevisiae deletion strains, locus YLR262C, strain YPT6, active compounds read low 0.106 | S. cerevisiae deletion strains, locus YLR268W, strain sec22, active compounds read low 0.0737 | S. cerevisiae deletion strains, locus YLR320W, strain mms22, active compounds read low 0.0804 | S. cerevisiae deletion strains, locus YLR330W, strain CHS5, active compounds read low 0.0542 | S. cerevisiae deletion strains, locus YLR342W, strain FKS1 (second series), active compounds read low 0.0742 | S. cerevisiae deletion strains, locus YLR342W, strain FKS1, active compounds read low 0.0656 | S. cerevisiae deletion strains, locus YLR357W, strain rsc2, active compounds read low 0.121 | S. cerevisiae deletion strains, locus YLR370C, strain arc18, active compounds read low 0.0663 | S. cerevisiae deletion strains, locus YLR371W, strain rom2, active compounds read low 0.0714 | S. cerevisiae deletion strains, locus YLR384C, strain iki3, active compounds read low 0.0612 | S. cerevisiae deletion strains, locus YLR418C, strain cdc73, active compounds read low 0.11 | S. cerevisiae deletion strains, locus YML016C, strain PPZ1, active compounds read low 0.0489 | S. cerevisiae deletion strains, locus YML032C, strain rad52, active compounds read low 0.0748 | S. cerevisiae deletion strains, locus YML120C, strain ndi1, active compounds read low 0.0584 | S. cerevisiae deletion strains, locus YML124C, strain tub3, active compounds read low 0.067 | S. cerevisiae deletion strains, locus YMR058W, strain fet3, active compounds read low 0.0605 | S. cerevisiae deletion strains, locus YMR078C, strain ctf18, active compounds read low 0.0799 | S. cerevisiae deletion strains, locus YMR125W, strain sto1, active compounds read low 0.0777 | S. cerevisiae deletion strains, locus YMR129W, active compounds read low 0.0576 | S. cerevisiae deletion strains, locus YMR205C, strain PFK2, active compounds read low 0.0851 | S. cerevisiae deletion strains, locus YMR223W, strain ubp8, active compounds read low 0.0723 | S. cerevisiae deletion strains, locus YMR231W, strain pep5, active compounds read low 0.0707 | S. cerevisiae deletion strains, locus YMR263W, strain SAP30, active compounds read low 0.0608 | S. cerevisiae deletion strains, locus YMR307W, strain GAS1, active compounds read low 0.111 | S. cerevisiae deletion strains, locus YNL067W, strain RPL9B, active compounds read low 0.0529 | S. cerevisiae deletion strains, locus YNL071W, strain lat1, active compounds read low 0.061 | S. cerevisiae deletion strains, locus YNL128W, strain TEP1, active compounds read low 0.0661 | S. cerevisiae deletion strains, locus YNL153C, strain GIM3, active compounds read low 0.0523 | S. cerevisiae deletion strains, locus YNL183C, strain NPR1, active compounds read low -0.0047 | S. cerevisiae deletion strains, locus YNL209W, strain ssb2, active compounds read low 0.0598 | S. cerevisiae deletion strains, locus YNL233W, strain BNI4, active compounds read low 0.0553 | S. cerevisiae deletion strains, locus YNL248C, strain rpa49, active compounds read low 0.0858 | S. cerevisiae deletion strains, locus YNL250W, strain rad50, active compounds read low 0.0799 | S. cerevisiae deletion strains, locus YNL271C, strain bni1, active compounds read low 0.075 | S. cerevisiae deletion strains, locus YNL298W, strain CLA4, active compounds read low 0.0729 | S. cerevisiae deletion strains, locus YNL307C, strain MCK1, active compounds read low 0.078 | S. cerevisiae deletion strains, locus YNL322C, strain KRE1 (second series), active compounds read low 0.0637 | S. cerevisiae deletion strains, locus YNL322C, strain KRE1, active compounds read low 0.0493 | S. cerevisiae deletion strains, locus YNR049C, strain mso1, active compounds read low 0.0578 | S. cerevisiae deletion strains, locus YNR052C, strain pop2, active compounds read low 0.0694 | S. cerevisiae deletion strains, locus YOL006C, strain TOP1, active compounds read low 0.108 | S. cerevisiae deletion strains, locus YOL012C, strain htz1 0.189 | S. cerevisiae deletion strains, locus YOL147C, strain pex11, active compounds read low 0.0679 | S. cerevisiae deletion strains, locus YOR001W, strain rrp6, active compounds read low 0.0757 | S. cerevisiae deletion strains, locus YOR061W, strain CKA2, active compounds read low 0.048 | S. cerevisiae deletion strains, locus YOR069W, strain VPS5, active compounds read low 0.0497 | S. cerevisiae deletion strains, locus YOR070C, strain gyp1, active compounds read low 0.59 | S. cerevisiae deletion strains, locus YOR080W, strain dia2, active compounds read low 0.0706 | S. cerevisiae deletion strains, locus YOR083W, strain WHI5, active compounds read low 0.0621 | S. cerevisiae deletion strains, locus YOR106W, strain vam3, active compounds read low 0.0686 | S. cerevisiae deletion strains, locus YOR136W, strain idh2, active compounds read low 0.0816 | S. cerevisiae deletion strains, locus YOR144C, strain elg1, active compounds read low 0.0654 | S. cerevisiae deletion strains, locus YOR184W, strain ser1, active compounds read low 0.0794 | S. cerevisiae deletion strains, locus YOR231W, strain MKK1, active compounds read low 0.109 | S. cerevisiae deletion strains, locus YOR265W, strain rbl2, active compounds read low 0.0573 | S. cerevisiae deletion strains, locus YOR270C, strain vph1, active compounds read low 0.102 | S. cerevisiae deletion strains, locus YOR290C, strain snf2, active compounds read low 0.0632 | S. cerevisiae deletion strains, locus YOR316C, strain cot1, active compounds read low 0.0675 | S. cerevisiae deletion strains, locus YPL051W, strain arl3, active compounds read low 0.0637 | S. cerevisiae deletion strains, locus YPL055C, strain LGE1, active compounds read low 0.0663 | S. cerevisiae deletion strains, locus YPL078C, strain atp4, active compounds read low 0.0651 | S. cerevisiae deletion strains, locus YPL106C, strain sse1, active compounds read low 0.115 | S. cerevisiae deletion strains, locus YPL240C, strain hsp82, active compounds read low 0.0569 | S. cerevisiae deletion strains, locus YPL241C, strain CIN2, active compounds read low 0.0508 | S. cerevisiae deletion strains, locus YPL256C, strain CLN2, active compounds read low 0.126 | S. cerevisiae deletion strains, locus YPR119W, strain clb2, active compounds read low 0.0704 | S. cerevisiae deletion strains, locus YPR141C, strain kar3, active compounds read low 0.0795 | S. cerevisiae deletion strains, locus YPR163C, strain tif3, active compounds read low 0.0768 | S. cerevisiae deletion strains, locus YPR167C, strain met16, active compounds read low 0.0675 | S. cerevisiae deletion strains, strain wtn01, active compounds read low 0.076 | S. cerevisiae strains, strain wild type, active compounds read low 0.0486
